Laboratory results taken from publication PMC7862700, “An all-to-all approach to the identification of sequence-specific readers for epigenetic DNA modifications on cytosine”.

Columns and labels:
Assay in all cases: DAPPL (digital affinity profiling via proximity ligation, sequencing); 10 mM Tris-HCl pH 7.5, 50 mM NaCl, 1 mM DTT, 4% glycerol, room temperature, 30 min; GST-TFs on glutathione beads, 16-mer random dsDNA library, 0.1% formaldehyde crosslink after washing; high values mean tight binding
FLI1 = target: T1, FLI1 (Homo sapiens, UniProt Q01543 1-452); settings: protein: recombinant; tags: N-terminal GST; dsDNA, one strand shown
T1 sequence: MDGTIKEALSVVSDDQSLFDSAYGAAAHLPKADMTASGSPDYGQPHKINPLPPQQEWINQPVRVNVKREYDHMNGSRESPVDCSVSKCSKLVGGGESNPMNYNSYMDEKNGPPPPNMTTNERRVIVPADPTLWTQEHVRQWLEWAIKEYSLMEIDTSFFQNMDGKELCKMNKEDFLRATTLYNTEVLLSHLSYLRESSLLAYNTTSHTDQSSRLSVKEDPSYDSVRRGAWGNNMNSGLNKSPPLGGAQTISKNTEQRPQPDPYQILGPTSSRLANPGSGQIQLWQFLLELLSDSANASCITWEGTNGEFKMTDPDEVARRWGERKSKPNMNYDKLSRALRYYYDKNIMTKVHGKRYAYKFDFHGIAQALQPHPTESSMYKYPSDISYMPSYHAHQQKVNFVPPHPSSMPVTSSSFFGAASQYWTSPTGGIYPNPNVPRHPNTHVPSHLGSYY
Summary of the method: (§1)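 Beads coated with glutathione captured GST-fused human transcription factors that had been expressed in yeast, and the factors were then given DNA barcodes and pooled with a tag-only sample. The pools were incubated with 200 nmole of a random double-stranded 16-mer DNA library in Tris/NaCl/DTT/glycerol buffer for 30 min at room temperature, washed, crosslinked with 0.1% formaldehyde and proximity-ligated with BsaI/T4 ligase at 37 °C for 1 h. PCR amplification and Illumina NextSeq500 sequencing came last. Binding signal is each hexamer's read frequency for a factor divided by its frequency for the tag-only sample.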

ELK1 = target: T2, ELK1 (Homo sapiens, UniProt P19419 1-428); settings: protein: recombinant; tags: N-terminal GST; dsDNA, one strand shown
T2 sequence: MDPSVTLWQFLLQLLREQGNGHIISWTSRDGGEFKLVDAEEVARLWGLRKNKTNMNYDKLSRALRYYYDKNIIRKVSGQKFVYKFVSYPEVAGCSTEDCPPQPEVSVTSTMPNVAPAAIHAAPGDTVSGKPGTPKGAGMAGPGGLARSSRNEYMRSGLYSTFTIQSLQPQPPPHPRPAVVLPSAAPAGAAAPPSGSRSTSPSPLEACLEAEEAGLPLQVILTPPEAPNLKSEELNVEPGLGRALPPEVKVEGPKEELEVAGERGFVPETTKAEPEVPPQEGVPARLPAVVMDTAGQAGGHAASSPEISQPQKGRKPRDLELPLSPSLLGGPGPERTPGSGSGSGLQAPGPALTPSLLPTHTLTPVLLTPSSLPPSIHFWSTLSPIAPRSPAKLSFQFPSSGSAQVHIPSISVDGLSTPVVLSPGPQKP
Summary of the method: as §1

GABPA = target: T3, GABPA (Homo sapiens, UniProt Q06546 1-454); settings: protein: recombinant; tags: N-terminal GST; dsDNA, one strand shown
T3 sequence: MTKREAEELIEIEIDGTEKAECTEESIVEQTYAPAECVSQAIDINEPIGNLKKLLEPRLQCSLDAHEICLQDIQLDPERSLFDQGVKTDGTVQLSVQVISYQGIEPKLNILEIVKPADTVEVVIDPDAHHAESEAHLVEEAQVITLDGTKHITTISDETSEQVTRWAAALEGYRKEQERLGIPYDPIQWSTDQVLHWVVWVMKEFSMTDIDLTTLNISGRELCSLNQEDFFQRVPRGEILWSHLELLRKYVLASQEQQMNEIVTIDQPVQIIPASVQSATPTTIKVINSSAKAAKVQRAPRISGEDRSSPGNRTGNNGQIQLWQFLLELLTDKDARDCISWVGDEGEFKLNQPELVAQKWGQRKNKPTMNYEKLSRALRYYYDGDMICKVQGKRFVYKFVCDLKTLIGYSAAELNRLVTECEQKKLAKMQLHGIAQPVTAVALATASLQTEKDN
Summary of the method: as §1

ERG = target: T4, ERG (Homo sapiens, UniProt P11308 1-479); settings: protein: recombinant; tags: N-terminal GST; dsDNA, one strand shown
T4 sequence: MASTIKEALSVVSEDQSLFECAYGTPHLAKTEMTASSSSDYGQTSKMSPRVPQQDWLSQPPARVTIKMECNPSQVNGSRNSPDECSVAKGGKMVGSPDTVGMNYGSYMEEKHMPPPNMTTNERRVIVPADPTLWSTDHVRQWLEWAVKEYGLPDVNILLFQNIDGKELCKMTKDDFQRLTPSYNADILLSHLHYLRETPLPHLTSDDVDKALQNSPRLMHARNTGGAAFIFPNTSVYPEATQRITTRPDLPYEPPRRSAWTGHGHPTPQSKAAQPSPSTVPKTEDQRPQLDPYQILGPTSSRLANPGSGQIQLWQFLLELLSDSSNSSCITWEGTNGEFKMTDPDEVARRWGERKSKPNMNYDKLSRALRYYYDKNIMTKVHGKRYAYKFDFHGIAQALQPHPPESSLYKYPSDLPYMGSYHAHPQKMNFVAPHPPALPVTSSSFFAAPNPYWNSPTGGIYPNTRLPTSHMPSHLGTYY
Summary of the method: as §1

ELF1 = ELF1 (Homo sapiens, UniProt P32519 1-619); settings: protein: recombinant; tags: N-terminal GST; dsDNA, one strand shown
Chain of ELF1 (P32519 whole entry): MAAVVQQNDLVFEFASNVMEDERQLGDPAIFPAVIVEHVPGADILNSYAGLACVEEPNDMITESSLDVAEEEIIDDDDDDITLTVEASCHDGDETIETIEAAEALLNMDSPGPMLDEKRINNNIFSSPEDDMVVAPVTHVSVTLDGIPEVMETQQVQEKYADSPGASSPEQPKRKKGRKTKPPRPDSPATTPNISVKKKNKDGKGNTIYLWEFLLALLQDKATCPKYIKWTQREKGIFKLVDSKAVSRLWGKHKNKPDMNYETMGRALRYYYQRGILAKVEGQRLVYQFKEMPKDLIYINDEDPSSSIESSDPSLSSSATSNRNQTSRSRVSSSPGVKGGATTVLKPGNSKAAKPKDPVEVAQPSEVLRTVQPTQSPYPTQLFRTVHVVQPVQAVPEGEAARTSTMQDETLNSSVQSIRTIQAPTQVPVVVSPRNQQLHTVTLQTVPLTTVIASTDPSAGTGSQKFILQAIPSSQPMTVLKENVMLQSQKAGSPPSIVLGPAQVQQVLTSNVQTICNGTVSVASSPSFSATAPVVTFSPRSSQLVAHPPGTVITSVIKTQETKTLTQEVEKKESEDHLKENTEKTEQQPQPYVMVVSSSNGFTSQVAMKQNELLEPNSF
Summary of the method: as §1

EHF = target: T5, EHF (Homo sapiens, UniProt Q9NZC4 1-300); settings: protein: recombinant; tags: N-terminal GST; dsDNA, one strand shown
T5 sequence: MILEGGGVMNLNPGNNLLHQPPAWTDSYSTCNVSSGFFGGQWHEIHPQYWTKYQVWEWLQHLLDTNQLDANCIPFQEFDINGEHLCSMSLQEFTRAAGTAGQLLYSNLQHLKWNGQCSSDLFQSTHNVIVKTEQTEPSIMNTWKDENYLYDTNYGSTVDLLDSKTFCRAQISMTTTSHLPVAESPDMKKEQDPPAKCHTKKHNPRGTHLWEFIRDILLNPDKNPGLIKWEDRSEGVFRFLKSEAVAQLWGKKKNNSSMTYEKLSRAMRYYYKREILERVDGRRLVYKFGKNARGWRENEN
Summary of the method: as §1

SPI1 = SPI1 (Homo sapiens, UniProt P17947 1-270); settings: protein: recombinant; tags: N-terminal GST; dsDNA, one strand shown
Summary of the method: as §1

SPIB = SPIB (Homo sapiens, UniProt Q01892 1-262); settings: protein: recombinant; tags: N-terminal GST; dsDNA, one strand shown
Chain of SPIB (Q01892 whole entry): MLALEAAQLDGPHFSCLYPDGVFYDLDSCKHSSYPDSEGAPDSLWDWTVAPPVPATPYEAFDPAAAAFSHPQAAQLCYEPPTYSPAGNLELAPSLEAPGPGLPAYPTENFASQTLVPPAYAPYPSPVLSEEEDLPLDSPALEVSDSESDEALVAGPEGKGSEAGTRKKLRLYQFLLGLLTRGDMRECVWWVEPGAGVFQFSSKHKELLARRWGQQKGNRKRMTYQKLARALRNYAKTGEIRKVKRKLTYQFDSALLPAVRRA
Summary of the method: as §1

ELK3 = target: T6, ELK3 (Homo sapiens, UniProt P41970 1-407); settings: protein: recombinant; tags: N-terminal GST; dsDNA, one strand shown
T6 sequence: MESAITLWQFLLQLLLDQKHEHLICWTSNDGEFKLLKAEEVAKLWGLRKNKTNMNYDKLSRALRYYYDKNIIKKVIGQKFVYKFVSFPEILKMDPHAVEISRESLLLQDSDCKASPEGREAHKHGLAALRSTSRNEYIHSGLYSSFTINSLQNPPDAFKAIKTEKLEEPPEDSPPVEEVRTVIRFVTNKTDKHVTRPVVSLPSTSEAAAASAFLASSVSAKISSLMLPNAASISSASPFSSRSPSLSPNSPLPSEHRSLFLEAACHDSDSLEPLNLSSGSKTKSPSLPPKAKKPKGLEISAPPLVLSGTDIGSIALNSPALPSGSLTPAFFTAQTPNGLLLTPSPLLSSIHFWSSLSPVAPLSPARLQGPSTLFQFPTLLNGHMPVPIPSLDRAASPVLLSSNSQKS
Summary of the method: as §1

FEV = target: T7, FEV (Homo sapiens, UniProt Q99581 1-238); settings: protein: recombinant; tags: N-terminal GST; dsDNA, one strand shown
T7 sequence: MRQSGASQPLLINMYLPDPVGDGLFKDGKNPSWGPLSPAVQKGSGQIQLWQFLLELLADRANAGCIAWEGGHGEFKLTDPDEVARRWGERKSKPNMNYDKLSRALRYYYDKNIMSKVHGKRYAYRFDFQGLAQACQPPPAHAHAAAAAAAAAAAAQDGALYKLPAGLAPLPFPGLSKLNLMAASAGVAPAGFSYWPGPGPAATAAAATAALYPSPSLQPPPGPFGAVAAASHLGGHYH
Summary of the method: as §1

ETV5 = ETV5 (Homo sapiens, UniProt P41161 1-510); settings: protein: recombinant; tags: N-terminal GST; dsDNA, one strand shown
Chain of ETV5 (P41161 whole entry): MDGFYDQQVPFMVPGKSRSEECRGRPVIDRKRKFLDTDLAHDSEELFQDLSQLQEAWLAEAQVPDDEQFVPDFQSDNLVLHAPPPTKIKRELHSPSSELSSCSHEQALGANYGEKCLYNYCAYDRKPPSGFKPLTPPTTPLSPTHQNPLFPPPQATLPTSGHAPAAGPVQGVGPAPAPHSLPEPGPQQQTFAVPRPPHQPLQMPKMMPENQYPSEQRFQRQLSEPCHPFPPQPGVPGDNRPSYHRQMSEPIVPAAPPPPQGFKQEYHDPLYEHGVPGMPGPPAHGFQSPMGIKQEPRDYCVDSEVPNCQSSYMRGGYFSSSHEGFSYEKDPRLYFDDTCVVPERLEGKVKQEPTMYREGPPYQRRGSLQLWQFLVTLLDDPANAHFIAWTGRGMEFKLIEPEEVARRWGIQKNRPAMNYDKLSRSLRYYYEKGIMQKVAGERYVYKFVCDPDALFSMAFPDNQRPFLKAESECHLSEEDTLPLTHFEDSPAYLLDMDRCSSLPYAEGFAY
Summary of the method: as §1

HSF1 = HSF1 (Homo sapiens, UniProt Q00613 1-529); settings: protein: recombinant; tags: N-terminal GST; chain copies: 3; dsDNA, one strand shown
Chain of HSF1 (Q00613 whole entry): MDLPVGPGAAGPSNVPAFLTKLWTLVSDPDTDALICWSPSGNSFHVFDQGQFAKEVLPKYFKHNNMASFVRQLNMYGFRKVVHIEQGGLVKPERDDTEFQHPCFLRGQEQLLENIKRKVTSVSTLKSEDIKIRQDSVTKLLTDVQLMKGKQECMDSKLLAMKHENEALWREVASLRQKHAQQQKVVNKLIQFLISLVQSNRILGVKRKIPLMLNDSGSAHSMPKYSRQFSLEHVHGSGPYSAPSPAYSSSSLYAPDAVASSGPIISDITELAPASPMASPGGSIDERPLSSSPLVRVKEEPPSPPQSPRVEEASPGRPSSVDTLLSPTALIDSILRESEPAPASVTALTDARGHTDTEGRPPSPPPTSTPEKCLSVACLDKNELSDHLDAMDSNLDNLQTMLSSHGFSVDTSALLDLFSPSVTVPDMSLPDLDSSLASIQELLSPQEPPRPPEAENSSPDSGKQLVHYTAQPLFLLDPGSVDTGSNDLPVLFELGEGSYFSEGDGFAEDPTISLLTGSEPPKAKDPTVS
Summary of the method: as §1

SPIC = target: T8, SPIC (Homo sapiens, UniProt Q8N5J4 1-248); settings: protein: recombinant; tags: N-terminal GST; dsDNA, one strand shown
T8 sequence: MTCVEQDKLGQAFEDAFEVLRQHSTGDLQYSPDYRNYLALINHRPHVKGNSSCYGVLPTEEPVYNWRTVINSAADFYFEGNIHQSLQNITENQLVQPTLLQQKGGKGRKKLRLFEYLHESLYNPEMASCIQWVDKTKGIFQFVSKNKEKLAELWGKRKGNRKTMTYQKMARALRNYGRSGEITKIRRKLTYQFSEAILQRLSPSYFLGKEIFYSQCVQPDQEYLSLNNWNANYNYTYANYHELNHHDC
Summary of the method: as §1

ELF4 = ELF4 (Homo sapiens, UniProt Q99607 1-663); settings: protein: recombinant; tags: N-terminal GST; dsDNA, one strand shown
Chain of ELF4 (Q99607 whole entry): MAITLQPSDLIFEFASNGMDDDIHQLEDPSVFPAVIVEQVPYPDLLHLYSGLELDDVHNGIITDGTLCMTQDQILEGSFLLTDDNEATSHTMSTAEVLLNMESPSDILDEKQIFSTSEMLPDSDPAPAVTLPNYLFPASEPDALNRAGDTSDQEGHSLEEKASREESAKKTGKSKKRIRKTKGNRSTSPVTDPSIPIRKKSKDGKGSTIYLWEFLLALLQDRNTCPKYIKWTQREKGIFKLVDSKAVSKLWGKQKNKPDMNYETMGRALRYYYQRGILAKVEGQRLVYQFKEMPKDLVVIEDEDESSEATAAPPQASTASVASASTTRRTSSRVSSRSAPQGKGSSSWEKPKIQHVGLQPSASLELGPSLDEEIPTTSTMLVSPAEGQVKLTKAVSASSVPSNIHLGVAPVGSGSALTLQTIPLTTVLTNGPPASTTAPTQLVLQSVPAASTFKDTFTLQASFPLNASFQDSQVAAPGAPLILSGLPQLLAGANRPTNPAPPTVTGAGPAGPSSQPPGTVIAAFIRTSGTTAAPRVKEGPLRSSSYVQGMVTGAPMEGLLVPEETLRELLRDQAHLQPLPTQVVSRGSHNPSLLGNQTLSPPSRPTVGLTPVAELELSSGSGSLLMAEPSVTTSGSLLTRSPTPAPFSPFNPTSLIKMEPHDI
Summary of the method: as §1

ETV2 = target: T9, ETV2 (Homo sapiens, UniProt O00321 1-342); settings: protein: recombinant; tags: N-terminal GST; dsDNA, one strand shown
T9 sequence: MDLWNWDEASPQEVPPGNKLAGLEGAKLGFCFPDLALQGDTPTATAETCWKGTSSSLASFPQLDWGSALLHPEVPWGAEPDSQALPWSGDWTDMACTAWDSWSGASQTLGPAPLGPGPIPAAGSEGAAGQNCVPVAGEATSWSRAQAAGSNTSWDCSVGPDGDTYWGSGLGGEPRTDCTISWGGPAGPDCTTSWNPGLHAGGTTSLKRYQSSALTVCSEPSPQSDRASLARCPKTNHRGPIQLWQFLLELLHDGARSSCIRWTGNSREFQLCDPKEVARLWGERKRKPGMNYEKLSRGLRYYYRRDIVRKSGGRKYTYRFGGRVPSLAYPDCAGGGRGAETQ
Summary of the method: as §1

ELF3 = target: T10, ELF3 (Homo sapiens, UniProt P78545 1-371); settings: protein: recombinant; tags: N-terminal GST; dsDNA, one strand shown
T10 sequence: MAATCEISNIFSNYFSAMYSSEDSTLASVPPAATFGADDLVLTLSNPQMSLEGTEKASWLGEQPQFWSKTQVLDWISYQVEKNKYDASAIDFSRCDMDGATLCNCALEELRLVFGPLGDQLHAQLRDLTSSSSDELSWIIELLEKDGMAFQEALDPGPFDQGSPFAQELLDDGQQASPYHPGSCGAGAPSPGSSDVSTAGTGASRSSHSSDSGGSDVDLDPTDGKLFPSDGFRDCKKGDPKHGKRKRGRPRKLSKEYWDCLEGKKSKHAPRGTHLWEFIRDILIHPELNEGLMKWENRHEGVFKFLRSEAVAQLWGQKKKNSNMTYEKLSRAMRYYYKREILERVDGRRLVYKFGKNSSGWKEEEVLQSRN
Summary of the method: as §1

CRX = CRX (Homo sapiens, UniProt O43186 1-299); settings: protein: recombinant; tags: N-terminal GST; dsDNA, one strand shown
Chain of CRX (O43186 whole entry): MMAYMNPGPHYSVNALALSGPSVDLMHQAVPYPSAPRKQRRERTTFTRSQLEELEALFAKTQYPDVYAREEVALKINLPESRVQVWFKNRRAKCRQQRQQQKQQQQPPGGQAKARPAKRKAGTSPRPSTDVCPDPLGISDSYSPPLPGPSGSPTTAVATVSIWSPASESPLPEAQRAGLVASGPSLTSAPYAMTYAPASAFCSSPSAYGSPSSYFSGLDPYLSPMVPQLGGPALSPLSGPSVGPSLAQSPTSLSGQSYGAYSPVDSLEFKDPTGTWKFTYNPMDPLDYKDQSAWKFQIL
Summary of the method: as §1

ETV1 = ETV1 (Homo sapiens, UniProt P50549 1-477); settings: protein: recombinant; tags: N-terminal GST; dsDNA, one strand shown
Chain of ETV1 (P50549 whole entry): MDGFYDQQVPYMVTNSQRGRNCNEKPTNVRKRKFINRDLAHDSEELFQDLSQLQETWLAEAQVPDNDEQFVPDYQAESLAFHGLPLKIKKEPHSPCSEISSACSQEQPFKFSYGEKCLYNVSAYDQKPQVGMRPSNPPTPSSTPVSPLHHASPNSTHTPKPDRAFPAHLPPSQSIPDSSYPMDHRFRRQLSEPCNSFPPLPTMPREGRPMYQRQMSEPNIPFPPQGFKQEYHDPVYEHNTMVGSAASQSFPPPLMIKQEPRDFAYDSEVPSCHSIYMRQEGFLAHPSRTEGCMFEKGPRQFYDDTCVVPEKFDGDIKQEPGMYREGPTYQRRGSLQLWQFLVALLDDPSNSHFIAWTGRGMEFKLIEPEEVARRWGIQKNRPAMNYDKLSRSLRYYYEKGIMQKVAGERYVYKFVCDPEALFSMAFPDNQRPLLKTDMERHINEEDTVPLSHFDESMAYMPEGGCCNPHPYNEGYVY
Summary of the method: as §1

TGATTC
binding signal (FLI1): 1.12 fold enrichment (6-mer frequency, TF over GST control)
binding signal (ELK1): 1.09 fold enrichment (6-mer frequency, TF over GST control)
binding signal (GABPA): 1.1 fold enrichment (6-mer frequency, TF over GST control)
binding signal (ERG): 1.08 fold enrichment (6-mer frequency, TF over GST control)
binding signal (ELF1): 1.1 fold enrichment (6-mer frequency, TF over GST control)
binding signal (EHF): 1.12 fold enrichment (6-mer frequency, TF over GST control)
binding signal (SPI1): 1.06 fold enrichment (6-mer frequency, TF over GST control)
binding signal (SPIB): 1.17 fold enrichment (6-mer frequency, TF over GST control)
binding signal (ELK3): 1.02 fold enrichment (6-mer frequency, TF over GST control)
binding signal (FEV): 1.03 fold enrichment (6-mer frequency, TF over GST control)
binding signal (ETV5): 1.1 fold enrichment (6-mer frequency, TF over GST control)
binding signal (HSF1): 1.18 fold enrichment (6-mer frequency, TF over GST control)
binding signal (SPIC): 1.11 fold enrichment (6-mer frequency, TF over GST control)
binding signal (ELF4): 1.07 fold enrichment (6-mer frequency, TF over GST control)
binding signal (ETV2): 1.03 fold enrichment (6-mer frequency, TF over GST control)
binding signal (ELF3): 1.12 fold enrichment (6-mer frequency, TF over GST control)
binding signal (CRX): 1.12 fold enrichment (6-mer frequency, TF over GST control)
binding signal (ETV1): 1.18 fold enrichment (6-mer frequency, TF over GST control)
